Source: PubChem BioAssay AID2314 (National Center for Advancing Translational Sciences (NCATS), 2010)
Several values for one entry are separate records, joined by “and”; a condition that tells them apart may be missing. Equal entries are not always repeated. The campaign covered roughly 300,000 compounds. About 37,000 (12%) were called active. Rule as the data show it: active = max response mostly above about 13% (no sharp cut-off); inactive = mostly below about 14%. What follows is part of a selection rich in actives, with near analogues and random picks from the rest.

Assay: Cycloheximide Counterscreen for Small Molecule Inhibitors of Shiga Toxin; also: read at 38.3 µM for the half of the compounds with a filed dose; 0% is about no effect
Settings: cell reporter, cycloheximide protein synthesis inhibition counterscreen; stronger effect = higher value

Compound	max response
Cc1ccc(-c2nc(-c3cccnc3)sc2CC(=O)Nc2ccc(C)c(Cl)c2)cc1	8.82% (inactive)
O=C(CCl)NNc1cccc(Cl)n1	26.1% (active)
COCCN1CCn2c(nc3cc(NS(C)(=O)=O)ccc32)C1	-4.53% (inactive)
COc1ccc(-c2ccc(OC)c(C3C4C=CCC(C)C4C(=O)N3Cc3ccccc3)c2)cc1C (stereo not drawn)	28.8% (inactive)
Clc1ccc(-c2cc(C3CCNCC3)[nH]n2)c(Cl)c1	9.48% (inactive)
CC[C@H](C)[C@H](NC(=O)[C@H](Cc1ccc(O)cc1)NC(=O)[C@@H](NC(=O)[C@H](CCCN=C(N)N)NC(=O)[C@@H](N)CC(=O)O)C(C)C)C(=O)N[C@@H](Cc1cnc[nH]1)C(=O)N1CCC[C@H]1C(=O)N[C@@H](Cc1ccccc1)C(=O)O	16% (inactive)
Cc1cc(C)nc(Nc2cc([N+](=O)[O-])ccc2C)n1	7.47% (inactive)
COc1cccc(NC(=O)C(Sc2nc3ccccc3c(=O)n2CC(C)C)c2ccccc2)c1 (stereo not drawn)	0.135% (inactive)
CC(C)CCNC(=O)Cn1c(=O)oc2cc(S(=O)(=O)N3CC(C)CC(C)C3)ccc21 (stereo not drawn)	-7.3% (inactive)
Cc1cc(/C=C2/SC(=O)N(CC(=O)N3CCCC3)C2=O)ccc1N1CCOCC1	12.3% (inactive)
O=C(CC1CCCCC1)NCc1ccccc1	17.3% (active)
OC(CN=c1sc2ccccc2n1CC(O)COc1ccccc1)COc1ccccc1 (stereo not drawn)	0.416% (inactive)
CCOc1ccc(Nc2nc(Cc3nnc(SCC(=O)c4ccc(C)cc4)o3)cs2)cc1	-3.13% (inactive)
CC(=NCc1ccco1)C1=C(O)c2ccccc2C1=O	24.6% (inactive)
COc1ccc(/C=C2\CCc3ccccc3C2=O)c(OC)c1OC	35.6% (active)
CCCn1c(C2CCCN2c2nc(-c3ccc(C)cc3)cs2)nc2cc(Cl)c(N3CCCCC3)cc21 (stereo not drawn)	2.93% (inactive)
COc1ccc(OCCNS(=O)(=O)Cc2ccccc2)cc1	-3.58% (inactive)
O=C(CSc1ccc(-c2ccccc2)nn1)NCC1CCCO1 (stereo not drawn)	8.54% (inactive)
COc1ccccc1OCC(=O)OCn1c(SC)nnc(C)c1=O	-1.41% (inactive)
Cc1ncn2cc(-c3ccc(Cl)cc3Cl)[nH]c(=O)c12	8.02% (inactive)
C/C(N)=C(/C#N)C(=O)COC(=O)c1cc(-c2ccccc2)nc2ccc(Br)cc12	-2.32% (inactive)
CCn1ccnc1CNC(=O)CC1C(=O)NCCN1Cc1ccc(F)cc1Cl (stereo not drawn)	8.96% (inactive)
Cc1ccc(NC(=S)NCc2ccccc2Cl)c(C)c1	10.7% (inactive)
Cc1occc(=O)c1OCc1c(Cl)cccc1Cl	0.434% (inactive)
CC[C@@H](C)[C@H](NC(=O)CCc1c(C)c2cc3c4c(oc3c(C)c2oc1=O)CCCC4)C(=O)O	9.7% (inactive)

Compound	max response
O=C(COC(=O)/C=C/c1cccs1)NC1CCCCC1	-0.796% (inactive)
COc1ccc(S(=O)(=O)NNC(=O)Nc2ccc(C)cc2)c(OC)c1	0.87% (inactive)
O=C(OCC(=O)c1cccs1)c1ccc([N+](=O)[O-])o1	3% (inactive)
COc1cccc(CNc2nc3nc4c(c(=O)n3[nH]2)CCC4)c1	-3.21% (inactive)
CCc1cccc(C)c1NS(=O)(=O)c1c(C)nc2sccn2c1=O	-1.71% (inactive)
O=C(NNC(=O)c1cc2c(s1)CCCC2)c1ccccc1	60.8% (active)
CC(=O)Nc1cccc([N+](=O)[O-])c1	5.16% (inactive)
CCOC(=O)c1nc(-c2ccc3c(c2)OCO3)[nH]c1C	29% (active)
CC(=O)N/N=C(\C)c1ccc(Br)cc1Br	-2.79% (inactive)
COc1ccc(-n2c(=O)[nH]c3cc(C(=O)NCCc4ccc(OC)c(OC)c4)ccc3c2=O)c(OC)c1	0.206% (inactive)
O=C1C(=O)N(CCCN2CCOCC2)C(c2ccc([N+](=O)[O-])cc2)/C1=C(\O)c1ccc2c(c1)OCCO2 (stereo not drawn)	13.6% (inactive)
Cc1nnc(CN(C)Cc2cn[nH]c2-c2ccc(-c3ccccc3)cc2)o1	14.6% (active)
O=C(NNS(=O)(=O)c1ccc(F)cc1)C1CCCCC1	-1.22% (inactive)
CCOc1c(CNCc2ccc(C(=O)O)cc2)cccc1OC	-3.44% (inactive)
Cc1cc(C(=O)N/N=C/c2ccc(N3CCOCC3)cc2)c(C)o1	26.5% (active)
Cc1cnc(NC(=O)c2ccc(Cl)nc2)s1	43.4% (active)
CCOc1ccc(N(CC(=O)NCCOc2ccccc2OC)S(=O)(=O)c2ccccc2)cc1	1.62% (inactive)
COc1ccccc1N1CCN(S(=O)(=O)c2ccc3c(c2)NC(=O)CS3)CC1	5.75% (inactive)
FC(F)(F)Oc1ccc(NC(=S)NCc2ccccc2)cc1	1.72% (inactive)
O=C(O)CS/C(=C\c1ccc(F)cc1)c1nc2ccccc2s1	37.2% (active)
COc1ccc(NC(=O)c2cn(-c3ccccc3)nc2SC)cc1	15.2% (active)
Cc1ccc(C(=O)Nc2nc(N)n(-c3ccccc3)n2)cc1	20.3% (active)
COc1ccccc1C(=O)N1CCNC(=O)C1CC(=O)Nc1ccc(Cl)cc1 (stereo not drawn)	-1.23% (inactive)
c1ccc2c(c1)C(=NC1CCCCC1)NC2=NC1CCCCC1	-4.35% (inactive)
O=C(C(NS(=O)(=O)c1cccc2nsnc12)c1ccccc1)N1CCN(c2ccccc2)CC1 (stereo not drawn)	4.26% (inactive)

Compound	max response
Nc1ccccc1SCc1cc([N+](=O)[O-])cc2c1OCOC2	24.7% (active)
COC(=O)c1ccc(OC(=O)c2nn(C)cc2Cl)c(OC)c1	8.01% (inactive)
CC(C)(C)c1cc(C(=O)NN)n(Cc2ccc(Cl)cc2Cl)n1	-2.75% (inactive)
Cc1cc(Cl)c(S(=O)(=O)NCC2CCCO2)cc1OCC(N)=O (stereo not drawn)	-0.524% (inactive)
COc1ccc(-c2nnc(SC(=O)N3c4ccccc4Sc4ccccc43)o2)cc1	9.5% (inactive)
CCCc1c(C(=O)Nc2ccc(F)cc2)cnn1-c1ccccc1	33.4% (active)
COc1cc(CNC2CCCCC2)c(Br)cc1OC1CCCC1	-7.03% (inactive)
CCN(Cc1ccccc1)C(=O)CN1C(=S)NC(C)(C)CC1C (stereo not drawn)	-3.52% (inactive)
OCCC(O)CO (stereo not drawn)	-4.13% (inactive) and -5.85% (inactive) and -2.71% (inactive)
CCN1/C(=C/C(=S)Nc2ccccc2)Sc2ccccc21	44.5% (active)
CCCCc1ccc(NC(=O)NCc2cccnc2)cc1	16% (inactive)
CS(=O)(=O)N1CCN(c2cccc(Cl)n2)CC1	-1.63% (inactive)
Cc1nn(-c2ccccc2)c(CC(C)(C)C(=O)O)c1C(=O)O	-4% (inactive)
Cc1ccc(Cl)c(NC(=O)CN2CCN(C=O)CC2)c1	5.32% (inactive)
N#Cc1c(NC(=O)C2CCCO2)sc2c1CCCCC2 (stereo not drawn)	48.6% (active)
CCOc1ccc2nc(NCCNS(=O)(=O)c3ccccc3)c(C#N)cc2c1	25.7% (active)
COc1ccc(NC(=O)CCCNC(=O)Cn2cnc3sc4c(c3c2=O)CCCC4)cc1OC	-1.82% (inactive)
Cc1ccc(-n2c(O)c(C=Nc3ccc(S(=O)(=O)Nc4ncccn4)cc3)c3ccccc3c2=O)cc1C	9.64% (inactive)
CC(C)OC(=O)CN1CCN(c2ccc(Cl)cc2)CC1	-1.75% (inactive)
C=CCc1c(C)nc2cc(-c3ccccc3)[nH]n2c1=O	37% (active)
COc1ccc(Cl)cc1-n1c(=S)sc2c(=O)n(-c3ccc(F)cc3)c(SCC(=O)O)nc21	0.929% (inactive)
O=C(Nn1cnc2ccccc2c1=O)c1ccccc1	18% (inactive)
CC1CN(S(=O)(=O)c2cccc(C(F)(F)F)c2)CN1C(=O)N1CCOCC1 (stereo not drawn)	-5.77% (inactive)
CCOC(=O)C1CN(S(=O)(=O)c2ccc(F)cc2)C1	1.16% (inactive)
CC(C)(C)NCc1cc(Br)ccc1OC1CCCC1	-4.63% (inactive)

Compound	max response
COc1ccc(CNc2nc3c(c(=O)[nH]c(=O)n3C)n2Cc2ccccc2)cc1	1.15% (inactive)
COC(=O)c1ccc(OC(=O)c2cnccn2)cc1	-7.13% (inactive)
C/C(=N\NC(=O)c1cccc(N2CCCC2=O)c1)c1ccc(N)cc1	27% (inactive)
O=C(Nc1ccncc1)c1c(F)cccc1F	14.2% (inactive)
O=C(Nc1ccccc1C(=O)O)c1ccc(N2C(=O)C3CC=CCC3C2=O)cc1 (stereo not drawn)	-5.5% (inactive)
Cc1ccccc1-c1nc(CS(=O)(=O)CC(=O)N2CCc3ccccc3C2)c(C)o1	0.61% (inactive)
Cn1c(-c2ccco2)nc2cc3ccccc3cc21	16.7% (active)
O=C(/C=C/c1ccc([N+](=O)[O-])cc1)NCCSCc1ccco1	9.78% (inactive)
O=c1c2ccccc2ncn1/N=C/c1ccccc1	40.3% (active)
O=S(=O)(Nc1ccccc1Br)c1cccs1	-5.92% (inactive)
CCOc1ccc(/C=N/NC(=O)C(C)Sc2ccccn2)cc1OCC (stereo not drawn)	-2.71% (inactive)
CCOc1ccccc1/C=N/Nc1nc2ccccc2o1	11.2% (active)
COc1ccc(NC(=O)CCCC(=O)c2ccccc2)cc1	12% (inactive)
Cc1cc(C)c(S(=O)(=O)N2CCOCC2)cc1C	1.22% (inactive)
CC(=O)Nc1ccc(NC(=O)CCCNC(=O)c2ccc(Cl)cc2)cc1	-0.304% (inactive)
O=c1c([N+](=O)[O-])cccn1Cc1ccc(F)cc1Cl	-5.4% (inactive)
CCOc1ccc(NC(=O)Nc2ccc(N(C)C(C)=O)cc2)cc1	-1.58% (inactive)
Cc1ccc(Nc2nc(C)cc(C)c2C(N)=O)cc1	-4.97% (inactive)
CCCC(C(=O)NC1CCCC1)N(C(=O)Cn1nnc(-c2ccc(C)o2)n1)c1cccc(O)c1 (stereo not drawn)	-3.39% (inactive)
C=CCC(NCc1ccco1)c1ccc(OC)cc1 (stereo not drawn)	1.37% (inactive)
Cc1nc(C(=O)NCc2ccccc2)sc1C1(C)CC(c2cccnc2)=NO1 (stereo not drawn)	-3.23% (inactive)
CC1CCc2sc3nc(N4CCN(CCO)CC4)n4ncnc4c3c2C1 (stereo not drawn)	22.8% (active)
Cc1cc(C)n2nc(C(=O)N(C)C(c3ccccc3)c3ccccc3)nc2n1	-3.94% (inactive)
